Records with an inconclusive call do not appear. Unmarked numbers belong to inactive results. Calls of active or inactive are those of the source. Calls come from the whole dose curve; as a rule, active = well fitted cell-killing curve with a large enough effect; inconclusive = small, poorly fitted or top-dose-only effect, or effect the other way; inactive = flat fitted curve, though single readings scatter. Where a SMILES comes first, the peptide text is derived from it. Bridges are numbered along the chain shown (N, C = ends). [ ]: non-standard residue; d: D form. The star is where a group is joined. X1 = CCC(C)C(N)C1=NC(C(=O)*)CS1; dOrn = NCCC[C@@H](N)C(=O)O
Each compound was assayed on CAOV3 (assay: Primary qHTS to identify gynecologic anti-cancer compounds using libraries of approved drugs and bioactive compounds (AID 1345084; note: nearly all actives have a fitted effect of over 55% in size)). Settings: Gynecologic cancer cell panel viability, ATPlite luminescence, 48 h; series mostly up to 57.5 µM; activity change, negative = cytotoxicity: at the top concentration.
How it was run: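 Cells, 1,000 per well, were allowed to settle for 16 h at 37 C before compound addition. Five concentrations were tested for 48 h, and viability was read by ATPlite luminescence after 15 min at room temperature.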
% is set by controls: 0 for no effect and ±100 for the full control effect.

Compound	activity change, negative = cytotoxicity	Potency
COc1c(OC2OC(CO)C(O)C(O)C2O)ccc(O)c1C(=O)OCc1ccccc1O[C@@H]1O[C@H](CO)[C@@H](O)[C@H](O)[C@H]1O (stereo partly specified)	2.72% [at 25.3 µM]	
CC1CCC2(C)C(CC(O)C(O)C23CO3)C1(C)CCC1=CC(=O)OC1O (stereo unspecified)	26.8% [at 38.5 µM]	
CCC(C)C(N)C1=NC(C(=O)N[C@@H](CC(C)C)C(=O)N[C@H](CCC(=O)O)C(=O)N[C@H](C(=O)N[C@H]2CCCCNC(=O)[C@H](CC(N)=O)NC(=O)[C@@H](CC(=O)O)NC(=O)[C@H](Cc3cnc[nH]3)NC(=O)[C@@H](Cc3ccccc3)NC(=O)[C@H]([C@@H](C)CC)NC(=O)[C@@H](CCCN)NC2=O)[C@@H](C)CC)CS1 (stereo partly specified) (X1-L[dE]IK[dOrn]I[dF]H[dD]N; lactam 4-C)		inactive
C[C@@]12C[C@]3(O)O[C@H](O1)[C@]1(COC(=O)c4ccccc4)[C@H]3C[C@@]12O[C@@H]1O[C@H](COC(=O)c2ccccc2)[C@@H](O)[C@H](O)[C@H]1O	4.01% [at 25.3 µM]	
C=CC1C(O[C@@H]2O[C@H](CO)[C@@H](O)[C@H](O)[C@H]2O)OC=C(C(=O)OC)C1Cc1nccc2c1[nH]c1ccccc12 (stereo partly specified)	9.47% [at 25.3 µM]	
Cc1c(-c2ccnn2C)cc(C(=O)NCc2ccc(S(C)(=O)=O)cn2)c(=O)n1-c1cccc(C(F)(F)F)c1		inactive
CCOc1ccc(C(Nc2ccccn2)c2ccc3ccc(C)nc3c2O)cc1C (stereo unspecified)	6.54%	
CC(=O)c1c(O)cc2c(c1C)C(=O)CC(O)C2 (stereo unspecified)	17.2%	
O=C(/C=C/c1ccc(O)cc1)OCC1=CC2OC(=O)C3=CO[C@@H](O[C@@H]4O[C@H](CO)[C@@H](O)[C@H](O)[C@H]4O)[C@H]1[C@@H]32 (stereo partly specified)	8.76% [at 25.3 µM]	
CCC1CC2C(C)=CC3CCCCC3C2(C)C2(OC(=O)C(C)(O)OC2=O)O1 (stereo unspecified)	9.4% [at 38.5 µM]	
CC12CCC3C(C)(C)C(O)CCC3(C)C1Cc1c(oc(C(=O)O)cc1=O)O2 (stereo unspecified)	-4.79% [at 38.5 µM]	

Source: PubChem BioAssay (NCATS)
